In the library only some 9.5% were active in any assay of this set; here they are far more common.
Pf growth 96h: P. falciparum growth inhibition at 96 hours | P. falciparum luciferase reporter growth, 96 h | Potency, µM (highest dose often 28.7 µM), without a hit: at the top dose activity change, negative = inhibition, usual class: inhibitors | 320,000 compounds, 6.9% hits | AID 504834; active = well fitted inhibition curve with a large enough effect; inconclusive = small, poorly fitted or top-dose-only effect, or another doubt; inactive = no such curve, though single readings can be large or run the other way; note: % is set by controls: 0 for no effect and ±100 for the full control effect
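Cell-based qHTS: luciferase-tagged P. falciparum in erythrocytes (2% hematocrit, 0.05% parasitemia final) incubated with compounds for 96 hours, 37 C, 5% CO2; luciferase detection reagent then added and luminescence measured.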
NS1 inh: influenza NS1 inhibition; Potency, µM (titrated, usually from 46.1 µM), for inactives: at the top dose activity, positive = more growth; 270,000 compounds, 0.4% hits; note: actives are rising curves; nearly all actives have a fitted effect of over 50% in size
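In this qHTS, NS1 from influenza A is expressed in budding yeast, where it slows growth. Cells are switched from glucose to 2% galactose medium (pH 6.0, -URA), treated with compound, and growth recovery is read at OD600.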
RE007 growth inh: less growth of the S. pombe RE007 Vpr strain | S. pombe RE007 Vpr strain, BacTiter-Glo ATP luminescence, 24 h | Potency, µM (top dose mostly 92.2 µM), without a hit: top-dose activity change, negative = less growth, hits mostly inhibitors | 360,000 compounds, 0.21% hits | AID 651644; active = well fitted falling curve with a large enough effect; inconclusive = small, poorly fitted or top-dose-only effect; inactive = no such curve, though single readings can be large or run the other way; note: % is set by controls: 0 for no effect and ±100 for the full control effect; nearly all actives have a fitted effect of over 50% in size
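Fission yeast RE007 carrying one integrated HIV-1 vpr copy, seeded at OD 0.01 in PMG+AL medium with 23 nL pinned compound. Grown 24 h at 30 degrees; viability read by BacTiter-Glo luminescence after 5 min.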
SARS PLpro yeast: blocks SARS-CoV papain-like protease in a yeast assay; S. cerevisiae expressing SARS-CoV PLpro, growth rescue; Potency, µM (doses to about 32.9 µM), inactives show at the highest dose activity, positive = growth rescue, usual class: activators; 330,000 compounds, 0.19% hits; note: 0% is about no effect; nearly all actives have a fitted effect of over 55% in size
Pf growth 48h: inhibits P. falciparum growth in the first generation, 48 h. Potency, µM (top dose mostly 28.7 µM), for the others: top-dose activity change, negative = inhibition, usual class: inhibitors. P. falciparum luciferase growth in erythrocytes, 48 h. 310,000 compounds, 5.9% hits; active = well fitted inhibition curve with a large enough effect; inconclusive = small, poorly fitted or top-dose-only effect, or another doubt; inactive = no such curve, though single readings can be large or run the other way; note: % is set by controls: 0 for no effect and ±100 for the full control effect
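Growth was read as firefly luciferase luminescence after a 48 h, 37 C, 5% CO2 exposure of compounds to reporter-bearing P. falciparum cultures (0.1% parasitemia, 2% hematocrit final) in Albumax-supplemented RPMI 1640.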
An asterisk follows results filed as active; ? = inconclusive; . = not tested or not shown; [ ] = another dose, or the depositor's remark. Unless noted, calls come from the whole dose curve. Potency is the fitted concentration of half-maximal effect.

SMILES	Pf growth 96h	NS1 inh	RE007 growth inh	SARS PLpro yeast	Pf growth 48h
COc1cc2nc(SCc3c(C)noc3C)n(CCC3=CCCCC3)c(=O)c2cc1OC	1.7µM*	-17%	0%	-1%	?
CCc1cccc2c1NC(=O)[C@]21[C@@H]2C(=O)N(Cc3ccccc3)C(=O)[C@@H]2[C@@H]2CCCN21	-2%[5.75 µM]	-15%	4%	-1%	9.3µM*
FC(F)(F)c1nc2ccc(SSc3ccc4nc(C(F)(F)F)[nH]c4c3)cc2[nH]1	.	-15%	.	.	.
NC(=O)[C@@H]1CC2(CC(c3cccc(NC(=O)CC(c4ccccc4)c4ccccc4)c3)=NO2)CN1C(=O)COc1ccc(Cl)cc1 (stereo partly drawn)	12µM*	?	-4%	1%	?
O=C(c1cc(S(=O)(=O)N2CCOCC2)c(Cl)cc1Cl)N1CCCC1	?	.	-15%	-4%	15%
CN(C(=O)CN1C(=O)S/C(=C\c2ccccc2)C1=O)C1CCS(=O)(=O)C1 (stereo not drawn)	13µM*	1%	4%	2%	-7%
CC1(C)NC(=O)N(CCOCCSc2ccccc2)C1=O	9.3µM*	-3%	14%	1%	34%
COc1cccc(NC(=O)CN(C)C(=O)C(Sc2ccccc2)c2ccccc2)c1 (stereo not drawn)	1%	.	10%	-1%	?
CCC(CC)C(=O)N1N=C(c2ccc(NS(C)(=O)=O)cc2)CC1c1ccc(C)cc1 (stereo not drawn)	5.2µM*	11%	7%	-1%	?
CCCC[C@]12Cc3ccccc3C(O1)c1c(c3ccccc3oc1=O)O2	?	4%	.	1%[6.58 µM]	-2%[5.75 µM]
O=C(NCc1ccco1)c1ccc(C(=O)NCc2ccco2)cc1	.	.	-11%	.	.
Cc1ccc(S(=O)(=O)N(C)Cc2ccc(C(=O)N/N=C/c3ccc(OC(F)F)cc3OC(F)F)cc2)cc1	?	?	-2%	-2%	-11%
Cc1ccc(-n2c(SCC(=O)NCC3CCCO3)nnc2-c2ccoc2C)cc1 (stereo not drawn)	.	-7%	2%	3%	.
O=[N+]([O-])c1cc(S(=O)(=O)C(F)(F)F)ccc1Sc1nc2ccccc2[nH]1	.	3%	-8%	-23%	15µM*
O=C(CCCC(=O)N(c1ccc2c(c1)OCCO2)C(C(=O)NC1CCCCC1)c1ccc(F)cc1)Nc1ccccn1 (stereo not drawn)	10µM*	11%	2%	4%	?
CNC(=S)N/N=C/c1ccc(OCC(=O)Nc2c(C)cc(C)cc2C)c(OC)c1	?	2%	3%	-5%	13µM*
C=CCSc1nc2sc3c(c2c(=O)n1CC)CCC3	?	-18%	-26%	-1%	23%
O=C(Cc1ccccc1)Nc1ccc(C(=O)NCC2COc3ccccc3O2)cc1 (stereo not drawn)	0%	-3%	2%	19%	2%
O=C(N/N=C/c1ccc(Br)s1)c1ccco1	-3%	-6%	-20%	-1%	-26%
O=C(NC1CCN(S(=O)(=O)c2ccccc2)CC1)c1ccccc1	15µM*	6%	-3%	-2%	10%
NC(=O)C(C(=O)/C=C/c1ccc(Cl)cc1)=C1SCCS1	8.3µM*	-2%	-1%	0%	?
CC#CCCCC(=O)Nc1cccc(C(=O)O)c1	10µM*	17%	-6%	2%	143%
Cc1cc(C)c(S(=O)(=O)NCC(=O)NCc2cc(=O)n(C)c(=O)n2C)c(C)c1	-17%	12%	8%	1%	-8%
CC1Nc2ccccc2C(=O)N1NC(=O)c1ccc(Br)cc1 (stereo not drawn)	8.3µM*	.	1%	-2%	29%
CC1=C(C(=O)OC2CCCC2)C(c2ccc(C)o2)C2=C(CC(c3cccs3)CC2=O)N1 (stereo not drawn)	10%	-36%	2%	-4%	9.3µM*
CC(NC(=O)N1CCN(c2ccccc2F)CC1)c1ccc(F)c(F)c1 (stereo not drawn)	0%	-11%	1%	-4%	?
CCCCn1c(N)c(N(CCC(C)C)C(=O)CCCc2nc3ccccc3s2)c(=O)[nH]c1=O	15µM*	9%	-12%	3%	-6%
CNC(=O)C1Cc2c(-c3ccccc3Oc3ccccc3)ccnc2O1 (stereo not drawn)	.	.	3%	.	.

High-throughput results (PubChem)
